The list is not random: actives were taken first. Their share in the collection is about 3.6%.
MazEF act: activators of E. coli MazEF toxin-antitoxin RNase, primary screen, biochemical, fluorescence, uHTS. Endoribonuclease toxin MazF (Escherichia coli (strain K12)), P0AE70. activation, % at 20 µM. FAM/BHQ RNA-DNA oligo cleavage fluorescence, 5 h. AID 504720, 2011. actives 0.32% (n = 350,000); in the data active = activation above about 50%
Target sequence (P0AE70 whole entry, looked up): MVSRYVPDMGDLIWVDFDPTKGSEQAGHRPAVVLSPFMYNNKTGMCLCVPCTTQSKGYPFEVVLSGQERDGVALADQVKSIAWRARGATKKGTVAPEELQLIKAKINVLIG
Anthrax LF inh2: Bacillus anthracis LF protease inhibitors, primary screen, biochemical, multiplex microsphere, MLPCN library; Lethal factor (Bacillus anthracis), P15917; multiplex microsphere protease cleavage assay; inhibition, % at 10 µM; actives 0.12% (n = 360,000); AID 588501, 2011; note: plate controls were buffer without enzyme for full effect and enzyme alone for no effect
BoNT A protease: BoNT/A light chain protease inhibitors, primary screen, biochemical, flow cytometry, MLPCN library. Botulinum neurotoxin type A light chain protease (Clostridium botulinum A str. ATCC 3502). actives 0.17% (n = 360,000). multiplex microsphere protease substrate cleavage. AID 588499, 2011. inhibition, % at 10 µM; note: plate controls were buffer without enzyme for full effect and enzyme alone for no effect
BoNT F protease: BoNT/F light chain protease inhibitors, primary screen, biochemical, flow cytometry, MLPCN library; Botulinum neurotoxin type F light chain protease (Clostridium botulinum); Multiplex microsphere protease cleavage assay; inhibition, % at 10 µM; actives 0.22% (n = 360,000); AID 588497, 2011; in the data active = inhibition above about 35%, passing the limit was not always enough; inconclusive = no clear call, values can overlap the other calls; note: plate controls were buffer without enzyme for full effect and enzyme alone for no effect
Bead autofluor: counter-screen for toxin protease inhibitors: compound fluorescence | compound autofluorescence counterscreen, microsphere flow cytometry; hits give high values | fluorescence intensity (concentration not given with the values) | actives 3.1% (n = 360,000); in the data active = fluorescence intensity above about 16000; inconclusive = no clear call, values can overlap the other calls
Starred values were filed as active, the others as inactive; ? = inconclusive; / = no result shown. Cut-off read from the data, not from the text of the source, unless noted: active = inhibition above about 30%; inconclusive = no clear call, values can overlap the other calls; inactive = below that.

SMILES	MazEF act	Anthrax LF inh2	BoNT A protease	BoNT F protease	Bead autofluor
CCOC(=O)C1CCCN(C(=O)C(C)Oc2ccc(Cl)cc2Cl)C1 (configuration not stated)	-1.0	1.4	?	4.2	22441*
CCCCCn1c(CN2CCN(Cc3ccccc3)CC2)nc2c1c(=O)[nH]c(=O)n2C	3.7	0.4	-0.8	-0.9	22888*
Cn1c(=O)n(C)c2cc(S(=O)(=O)N3CCOCC3)ccc21	7.2	0.4	?	-0.7	20981*
CC(=O)N1CCC(=NNS(=O)(=O)c2cccc([N+](=O)[O-])c2)CC1	53.0*	-14.2	0.2	-0.5	9361
Cc1cc(C)cc(OCC(=O)Nc2cccc(C(=O)O)c2)c1	2.0	0.1	?	-9.1	17933*
N#CCCSCc1ccc(C(=O)O)o1	9.5	0.4	-0.9	-5.3	7385
CCCCC(=O)NCCc1ccc(S(N)(=O)=O)cc1	9.9	-1.6	-0.6	-1.9	16934*
Cc1ccccc1NC(=S)Nc1ccccn1	-1.4	-12.7	-2.5	36.8*	9236
Cc1nnc(-c2cccc(Br)c2)c2cn(-c3ccccc3)nc12	17.6	7.9	14.7	27.2	32979*
COc1ccc(C(=O)N(CN2CCCC2=O)c2ccccc2OC)cc1OC	1.9	0.1	-1.5	-2.2	23117*
Cc1ccc(OCC(=O)N2CCCC(CCC(=O)N(C)CCc3ccccn3)C2)cc1 (configuration not stated)	-2.5	-0.7	0.1	-0.8	2294
Cc1ccc(N=Cc2nc(-c3ccc(C)cc3)oc2O)cc1	-10.3	1.3	-1.5	-17.9	3875
COC(=O)N1CC(c2ccccc2)CC1=O (configuration not stated)	-9.7	-0.5	1.1	2.6	19692*
Cc1ccc(C2CC(c3ccccc3C)n3nc(N)nc3N2)cc1 (configuration not stated)	12.6	-8.4	-0.4	-2.5	6185
COc1cc(CNC[C@H]2O[C@@H](n3ccc(N)nc3=O)[C@H](O)[C@@H]2O)ccc1OCc1ccc(C)cc1	8.6	-1.1	-0.3	-7.4	3821
CCOC(=O)C1=C(c2ccccc2)NC(SCC(=O)Nc2cccc(C)c2)=C(C#N)C1c1ccco1 (configuration not stated)	-1.9	-5.9	?	-1.4	15951
Cc1nnc(-c2cccc(Br)c2)c2cn(-c3cccc(Br)c3)nc12	-55.4	1.4	8.2	11.9	34824*
CCOC(=O)c1cnc(-n2nc(C)cc2C)nc1NNc1ncc(-c2ccccc2)cn1	10.5	/	/	/	/
COc1ccc(N2C(=O)c3cccc4cccc(c34)C2=O)cc1	6.8	13.1	2.5	7.2	3095
Cc1cc(C)n(Cc2ccc(NC(=O)c3c([N+](=O)[O-])c(C)nn3C)cc2)n1	5.2	-2.2	3.5	4.4	21819*
O=C(NCc1ccccc1Cl)c1ccc(Cn2cc(C(F)(F)F)ccc2=O)cc1	4.5	-0.6	-2.9	-5.7	17060*
CCc1nnc(NC(=O)C2CCCN(c3nc4ccccc4s3)C2)s1 (configuration not stated)	-4.0	0.8	-0.4	-1.0	19697*
CC12CCC(=O)N1C(C(=O)N1CCN(S(=O)(=O)c3cccc(Cl)c3)CC1)CS2 (configuration not stated)	1.7	-3.9	-1.4	0.3	5330
Clc1ccc(CN2C3=NCCN3c3ccccc32)cc1Cl	10.9	0.4	0.0	-3.6	23094*
CC(C)C(=O)N1CCN(c2ccc([N+](=O)[O-])c(NC(C)c3ccccc3)c2)CC1 (configuration not stated)	-1.4	-7.8	-1.4	-16.3	8098
SMILES	MazEF act	Anthrax LF inh2	BoNT A protease	BoNT F protease	Bead autofluor
COCCNC(=O)Cn1cc(C(=S)N2CCOCC2)c2ccccc21	-3.4	0.4	0.2	1.7	4342
COc1cc(C(=O)Nc2ccc(S(=O)(=O)Nc3nccc(C)n3)cc2)c([N+](=O)[O-])cc1OC	2.1	0.6	0.4	3.1	5115
O=C(Cn1cnc2ccccc2c1=O)OCCCCN1C(=O)c2ccccc2C1=O	0.8	-3.8	-1.9	-5.3	23990*
c1ccc(C2Nc3ccccc3C3OCCCC23)cc1 (configuration not stated)	4.3	-4.9	-3.2	-12.0	4415
CNC(=O)c1c(NC(=O)c2ccco2)sc2c1CCCC2	4.1	1.3	0.1	-2.5	5943
Cc1ccnc(NS(=O)(=O)c2ccc(Cl)nc2)c1	5.2	1.8	-1.0	-0.8	5552
COC(=O)C1=C(C)N(C(C)C)C(=O)C1(NC(=O)C1CCCCC1)C(F)(F)F (configuration not stated)	-0.6	-4.0	?	1.5	19805*
N#C/C(=C\c1ccco1)C(=O)Nc1ccc(S(N)(=O)=O)cc1	11.3	3.3	0.8	-1.3	3325
CCOC(=O)C1=NNC2(CC(=O)N(c3cc(C)cc(C)c3)C2=O)C1 (configuration not stated)	8.7	-7.6	-1.4	-11.1	4514
COc1cccc(-c2cc(C(=O)N3CCc4ccccc4C3)[nH]n2)c1	93.4*	-3.4	1.2	-5.0	5328
O=C1NC(=O)[C@]2(Cc3ccccc3N3CCN(c4ccccc4)CC32)C(=O)N1Cc1ccccc1 (some centres not stated)	3.2	1.4	2.2	5.9	4621
CCCCNS(=O)(=O)c1cccc(NC(=O)[C@@H]2O[C@H](CO)[C@@H](O)[C@H]2O)c1	/	-8.2	-0.7	-4.0	4092
O=C(NCc1cccc(Cl)c1)c1ccco1	2.8	0.4	-1.4	-2.2	22733*
COCCCn1c(=O)/c(=C\c2ccccc2OC(F)F)s/c1=C(/C#N)C(=O)N1CCOCC1	-2.0	0.1	1.4	7.4	4480
CN(C)/C=N/c1c(C(=O)NCc2ccccc2)nnn1Cc1ccccc1	2.5	1.9	7.8	11.5	18876*
Cc1cc(/C=C(\C#N)C(=O)NCCc2c[nH]c3ccccc23)c(C)n1C	2.1	-1.8	-0.8	6.0	2022
CCOC(=O)c1c(C)[nH]c(C(=O)N2CCc3cc(OC)c(OC)cc3C2)c1C	-11.2	/	/	/	/
c1ccc(C2(Cn3ccc4ccccc43)OCCO2)cc1	-9.4	-3.4	34.7*	-15.2	24276*

Compound activity as filed in PubChem.
